We go through 68 compounds from ChEMBL document CHEMBL4513216, “Probing the Open Global Health Chemical Diversity Library for Multistage-Active Starting Points for Next-Generation Antimalarials” (ACS Infect Dis, 2020).

Screen size: about 69,000 compounds; about 8,600 (12%) showed an effect of 50% or more. Only a selection was taken, and strong results are over-represented in it overall.

The assay deals with Plasmodium berghei. Put plainly: Screen against P. berghei liver stage (PbLuc), transformed with Luciferase, at 10uM. The settings on record: tested at 10 uM. The format is functional, HepG2.
As for `CCn1nc(CC(C)C)cc1C(=O)N1CC[C@@H](O)C1`, the INHIBITION came out at 26.8%. In the case of `CC(=O)NCc1nnn2c1CN(c1ncc(C)cn1)CCC2`, the INHIBITION was 21.3%.

Regarding `CN(C)c1cc(C(=O)N2CCCCCC2)ccn1`, the INHIBITION is listed as 5.308%. As for `CNC(=O)c1sc2ccccc2c1CC1CCCN1Cc1cnc(C)s1` (stereo not drawn), the figure is 24.69%. As for `Cc1cccc(N2CCN(C(=O)c3c(C)nn(C)c3C)CC2)c1C`, the figure is 54.8%. Take `Cc1cc(Nc2ccc(F)cn2)cc(C2CCN(Cc3ncc[nH]3)C2)n1` (stereo not drawn): the INHIBITION was 42.6%. Consider `Cc1nc(C2CCCN2Cc2ccn(C)c(=O)c2)no1` (stereo not drawn), for which the INHIBITION was 5.7%. As for `Cc1nn(C)c(C)c1NC(=O)CN1CCN(c2nccs2)C(C)C1` (stereo not drawn), the figure is 21.6%; as for `Cc1ccc(C(=O)NC2CCN(Cc3noc(C(C)C)n3)CC2)s1`, 7.44%; as for `CCc1c(O)nc(SCC(=O)Nc2ccccc2)n(C(C)CC)c1=O` (stereo not drawn), 56.1%. Take `CC(=O)N1N=C(c2ccco2)OC1C(=O)NCC(C)C` (stereo not drawn): the INHIBITION stood at -4.32%. As for `O=C(CCCn1cnnn1)N1CCC(c2ccncc2)CC1`, the figure is 31.4%. As for `O=C(CCOc1ccccc1F)N1CCCC(n2cncn2)C1` (stereo not drawn), the figure is 36.065%; as for `Cc1nn(C)c(C)c1C1CCCN1C(=O)CCNS(C)(=O)=O` (stereo not drawn), -37.7%; as for `CN(C)CCN1CCO[C@H]2CN(Cc3cnn(C)c3)C[C@H]21`, -57.1%. For the compound `Cc1nc(CN(C)C2CCCN(c3cccnn3)C2)nc2ccccc12` (stereo not drawn), the INHIBITION is given as 47%. Take `CN1CCCCc2c1nc1c(c2N)CCC1`: the INHIBITION is on record as 8.46%. `OCC1(O)CCN(Cc2noc(-c3ccccc3)n2)CC1`: the INHIBITION is 20.3%. As for `CNC(=O)[C@@H]1C[C@H](n2cc(-c3ccc(Cl)cc3)nn2)CN1`, the INHIBITION is recorded as 30.3%.

For `Cc1nn(C)c(C)c1-c1cncc(C2CCN(S(C)(=O)=O)CC2)n1`, the INHIBITION stood at 34.7%.

`O=C(NCCCn1ccnc1)C1COCC(=O)N1Cc1ccccc1` (stereo not drawn): the INHIBITION is reported as 38.3%. The result for `c1cnc(N2CCCC3(CCN(CC4CC4)C3)C2)nc1` (stereo not drawn) reads 43.9%; that for `Cn1nccc1C(=O)N1CCC(c2nnsc2S(C)(=O)=O)CC1`, 30.95%. Regarding `COc1ccc(OCCNC(=O)CN(C)Cc2nnc(C)n2C)cc1`, the INHIBITION is recorded as -10.8%. Consider `COCCCC1CCN([C@@H]2c3ccccc3C3(CCNCC3)[C@H]2O)CC1`, for which the INHIBITION amounted to 17.5%. The result for `CC(=O)CCCC(=O)N(Cc1ccsc1)CC(C)C` reads 35%; that for `CCN1c2ccc(-c3cncn3CCCn3ccnc3C)cc2CC1C` (stereo not drawn), 36%; that for `O[C@]12CCNC[C@H]1CN(c1nccc3ccccc13)CC2`, 53.9%. The result for `COCCOCC(=O)NC1CCN(c2ccccn2)CC1` reads 51.3%. Turning to `CC(C)CCN1CCc2c(C(=O)N(C)Cc3ccccn3)nn(C)c2C1`, the INHIBITION is listed as 48.2%. With `COc1ccc(OCCN(C)c2cc(C)nc(N)n2)cc1`, the INHIBITION is 45.4%. In the case of `Cc1ccc(CN2CCN(C3CSCCSC3)CC2CCO)o1` (stereo not drawn), the INHIBITION stood at 50.9%. As for `CCN1CC[C@]2(CN(C(=O)[C@H]3CCCO3)C[C@H]2c2ccccc2)C1=O`, the figure is 52.3%; as for `Cc1ccc(CN2CCn3cc(CNC(=O)c4cnn(C)c4)nc3C2)s1`, 16.8%; as for `COCCN1C[C@@H](C)[C@@]2(COCCN(C(=O)c3cccc(C)n3)C2)C1`, -10.5%.

Take `Cn1c(N)nnc1SCc1ccc(Cl)cc1Br`: the INHIBITION came to 11.6%. `O=C(NCc1cccs1)C1CNCC12CCOCC2` (stereo not drawn): the INHIBITION was -30.1%. As for `OC(CN1CCC(c2ccn[nH]2)CC1)c1cc(F)ccc1F` (stereo not drawn), the figure is -4.94%; as for `Cc1cc(-c2cnc(NCc3cccnc3)nc2C(C)(C)C)on1`, 83.6%. Turning to `N#Cc1cccc(N2CCCC3(C2)CN(c2ncc(F)cn2)CCO3)n1` (stereo not drawn), the INHIBITION stood at 8.31%. With `O=C1[C@@H]2CCN(Cc3ccoc3)C[C@@H]2OCCN1c1cccnc1`, the INHIBITION amounted to 54.4%. Turning to `CCc1nc(C2CCCN2Cc2ncc(C)c(OC)c2C)no1` (stereo not drawn), the INHIBITION is on record as 11.4%. For `COCc1ncc(-c2nccn2CCn2cnnc2)cn1`, the INHIBITION is -0.614%. As to `CCn1cc(CN2CCC(c3ccncc3)CC2)cc1C#N`, the INHIBITION was 13%. Turning to `CN1CCCC1c1cncc(C(=O)NCc2ccccc2)n1` (stereo not drawn), the INHIBITION was found to be 40.6%. For the compound `CN(C)C(=O)c1ccc(C2CCCN2C(=O)c2ccccc2N(C)C)s1` (stereo not drawn), the INHIBITION is 39.1%. The result for `CC(C)c1ncc2c(n1)CN(Cc1nc3c(F)cccc3[nH]1)CC2` reads 36.6%; that for `CCc1nc(CN2CCCC(N(C)CCn3cccn3)C2)no1` (stereo not drawn), 33.7%. As for `CCc1cc(N2CCC(Nc3ccc(Cl)cn3)CC2)ncn1`, the figure is 84.6%; as for `Cc1nc(CN(C)C2CCN(CCCc3ccccc3)C2)no1` (stereo not drawn), -61.4%. For the compound `CC(NC(=O)NCCCN(C)S(C)(=O)=O)c1ccc(C#N)cc1` (stereo not drawn), the INHIBITION is on record as 44.1%. `Cc1ccc(-c2nc(CCNC(=O)NC3CCC(O)CC3)co2)cc1` (stereo not drawn): the INHIBITION worked out at 68.8%. As to `COc1ccc2c(=O)n(CC3CC3)ccc2c1OC`, the INHIBITION is 6.28%. Regarding `CCN1CC(C(=O)N(C)Cc2cc3cc(F)ccc3[nH]2)CC1=O` (stereo not drawn), the INHIBITION is reported as -14.1%. `Cc1cnc(NC(=O)c2csc(NC3CCCC3)n2)s1`: the INHIBITION is reported as 89.6%. On to `CN(Cc1ccc([S+](C)[O-])cc1)c1ccc(C(F)(F)F)cn1` (stereo not drawn), for which the INHIBITION amounted to 52.2%.

Consider `Cc1nn(C)cc1C(=O)N1CCCC(c2nccn2CC2CCC2)C1` (stereo not drawn), for which the INHIBITION is given as 14.1%. Take `Cc1cc2n(n1)CC(CNCc1ccc(OCC3CC3)nc1)CN2` (stereo not drawn): the INHIBITION worked out at 60.7%. The result for `Cc1ccc(CN2CCC3(CC2)CC(c2cccnc2)C(=O)N3C)o1` (stereo not drawn) reads 55.4%. For `C[C@]1(O)CN(Cc2cccc(C(=O)O)c2)CC[C@@H]1Oc1cccc(F)c1`, the INHIBITION is reported as 17.4%. The result for `CN(C)Cc1cn(-c2ccccc2C(=O)NCCC2CCCN2C)cn1` (stereo not drawn) reads 10%. Turning to `O=C(NC[C@H]1OC[C@@H]2CCN(Cc3ccco3)C[C@@H]21)c1ccsc1`, the INHIBITION amounted to 23.5%.

For the compound `COc1ccccc1C1(O)CCCN(C(=O)c2cnc(SC)nc2)C1` (stereo not drawn), the INHIBITION amounted to 36.9%. On to `Cc1c(S(=O)(=O)NCC(C)Cn2cc(Cl)cn2)cnn1C` (stereo not drawn), for which the INHIBITION is given as 35.8%. As for `Cc1nn(C)c(C)c1CC(=O)N1CCCC(n2cccn2)C1` (stereo not drawn), the figure is 7.13%.

Consider `CN1C(=O)C[C@@H]2[C@@H]1CCN2S(=O)(=O)Cc1ccccc1`, for which the INHIBITION was found to be 26.8%. Take `O=C1COc2ccc(S(=O)(=O)NCCC3=CCCCC3)cc2N1`: the INHIBITION is -13.6%. In the case of `Cc1ncsc1C(=O)N(C)Cc1cccnc1`, the INHIBITION is -4.865%.
